Drawing on PubChem BioAssay AID1942 (Johns Hopkins Ion Channel Center, 2009), this text covers activity change, less the hit threshold for 31 compounds.

The structures appear in SMILES notation. Screen size: about 2,400 compounds; about 580 (24%) were called active. Only a sample is shown. Values without a mark were called inactive.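 The calls were made as follows: active = activity change at or above the mean plus 3 SD of buffer wells without dofetilide, per plate; inactive = the rest.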

In the assay the target is Potassium voltage-gated channel subfamily KQT member 2 (Rattus norvegicus) (UniProt O88943). As to the kind of experiment: rat KCNQ2 channel activation by compounds alone, confirmation, counter-screen for hERG block protector project, cell-based, CHO, FluxOR thallium flux (AID 1942).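 Also: normalized value minus buffer-control mean plus three SD of buffer wells.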 As to conditions: CHO-KCNQ2 cells, FluxOR thallium flux fluorescence; at 10 µM; stronger effect = higher value. (In general: The purpose of a counterscreen is to sort out artefacts and off-target activity.)
Potassium voltage-gated channel subfamily KQT member 2 (Rattus norvegicus), sequence (O88943 whole entry, looked up): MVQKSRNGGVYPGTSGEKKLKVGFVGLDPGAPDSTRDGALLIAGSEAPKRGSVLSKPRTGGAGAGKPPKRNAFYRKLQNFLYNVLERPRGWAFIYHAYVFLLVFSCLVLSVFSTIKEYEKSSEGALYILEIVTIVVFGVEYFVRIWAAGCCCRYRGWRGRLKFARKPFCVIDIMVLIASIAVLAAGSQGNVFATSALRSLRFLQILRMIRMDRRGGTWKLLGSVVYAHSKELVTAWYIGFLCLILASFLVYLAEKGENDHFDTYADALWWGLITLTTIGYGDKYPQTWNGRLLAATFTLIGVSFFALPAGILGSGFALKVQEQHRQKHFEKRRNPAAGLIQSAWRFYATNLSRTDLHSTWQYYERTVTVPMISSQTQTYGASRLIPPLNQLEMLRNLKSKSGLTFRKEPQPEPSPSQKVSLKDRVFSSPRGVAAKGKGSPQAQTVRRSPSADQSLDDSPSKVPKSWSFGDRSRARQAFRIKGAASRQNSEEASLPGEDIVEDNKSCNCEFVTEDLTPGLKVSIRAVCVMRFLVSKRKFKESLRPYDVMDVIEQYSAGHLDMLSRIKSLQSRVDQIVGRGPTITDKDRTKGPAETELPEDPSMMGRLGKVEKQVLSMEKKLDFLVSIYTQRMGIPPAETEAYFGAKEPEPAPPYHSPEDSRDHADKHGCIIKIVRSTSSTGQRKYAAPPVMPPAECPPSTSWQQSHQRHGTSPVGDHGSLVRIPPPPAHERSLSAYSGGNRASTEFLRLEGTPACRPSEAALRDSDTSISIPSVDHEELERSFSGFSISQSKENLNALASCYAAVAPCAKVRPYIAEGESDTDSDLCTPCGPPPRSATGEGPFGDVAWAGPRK
As for `CCOc1cc(N2CCCC2)ccc1[N+](=O)[O-]`, the activity change, less the hit threshold is -13.1%.

For the compound `O=C1C(=Cc2cccn2-c2ccc(O)cc2)C(=O)c2ccccc21`, the activity change, less the hit threshold was -25.6%.

Regarding `CCCOC(=S)NC(=O)c1sc2ccccc2c1Cl`, the activity change, less the hit threshold was 10% (active). Then `CC(C)CC(=O)Nc1nc(=S)ss1`, with -15.9%; and `CCOC(=O)c1c(O)c2ccccc2n(C)c1=O`, with -10.3%; and `CN1/C(=C/C=C(C#N)C#N)C=Cc2ccccc21`, with -17.6%. Then `S=C(NCCc1ccccc1)NCCN1CCOCC1`, with -16.4%; and `COc1ccc(/C(C)=N/Nc2ccc(C(=O)O)cc2)c(OC)c1`, with -18.1%; and `O=C(Nc1ccc(N2CCN(C(=O)c3ccc(Cl)cc3)CC2)cc1)c1ccc([N+](=O)[O-])o1`, with -6.1%. Then `C=CCNC(=S)Nc1nc2c(cc1C(=O)OCC)CCCC2`, with 1.1% (active); and `COc1ccc(-c2csc(NC(=S)NC(=O)c3cccs3)n2)cc1Br`, with -20.8%. Consider `COc1nccnc1NS(=O)(=O)c1ccc(NC(=S)NC(=O)c2ccccc2F)cc1`, for which the activity change, less the hit threshold is -13.5%. Then `COc1ccc(C(=O)NC(=S)N(C)C2CCCCC2)cc1`, with -3.2%. `C[C@@H]1CCCCCCCCCCC1=O`: the activity change, less the hit threshold was -18%. On to `Cc1cc(=O)oc2cc(OCC(=O)OCC(=O)NC(C)C)ccc12`, for which the activity change, less the hit threshold was -16.8%.

`Cc1ccc(/C=C2/C(=N)N3N=C(CC(=O)N4CCCC4)SC3=NC2=O)cc1`: the activity change, less the hit threshold is -19.5%. Then `Oc1oc(-c2cccc3ccccc23)nc1/C=N/c1nccs1`, with 13.4% (active); and `COC(=O)c1ccc(/C=C/c2ccc3cccc(OC)c3n2)cc1`, with -22.1%; and `CCc1ccc(C(C)NC(=O)C2CCCC2)cc1` (stereo unspecified), with 14.8% (active). Then `COc1cc2c(=O)nc3n(c2cc1OC)C(c1ccccc1)N=C(N)N3` (stereo unspecified), with -18.8%. For the compound `CC(C)[C@H](NC(=O)c1ccco1)C(=O)OCC(=O)Nc1cccc(F)c1`, the activity change, less the hit threshold is -22%. Then `COc1ccccc1Nc1nnc(SCC(=O)Nc2nc(-c3ccc(F)cc3)cs2)s1`, with -22.3%; and `CCOc1ccc(S(=O)(=O)N2CCN(Cc3ccc4c(c3)OCO4)CC2)cc1C`, with -28.7%. Then `Nc1nc2n(n1)C1(CCCCC1)C1=C(CCCC1)N2`, with -18.5%.

As to `CCC1SC2=NC(C)=C(C(=O)OC)C(c3ccc(C(=O)OC)cc3)N2C1=O` (stereo unspecified), the activity change, less the hit threshold was -10.7%. As to `O=C(Nc1nnc(-c2ccccc2)o1)c1ccc(Cl)cc1`, the activity change, less the hit threshold is -17.9%. Then `O=c1c2cc(Cl)ccc2[nH]c(=S)n1Cc1cccs1`, with -11.7%; and `CCc1ccc(NC(=O)C(=O)NNC(=O)COc2cccc(OC)c2)cc1`, with 14.3% (active). Then `CC(C)C12CN3CC(C(C)C)(CN(C1)C31C(=O)Nc3ccccc31)C2=O` (stereo unspecified), with -24.3%; and `COc1ccc(C(CC(=O)O)NC(=O)C(c2ccccc2)c2ccccc2)cc1` (stereo unspecified), with -23.8%; and `Cc1ccccc1Cn1nc(C)c(NC(=O)c2ccccc2)c1C`, with 51.6% (active).
